Here are results for 39 compounds from PubChem BioAssay (NCI).

The panel holds about 83,000 compounds, 20% with a hit somewhere; the sample as a whole holds those more often.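 Compound tested at a single concentration for 48 hours in 96-well plates; a percent growth value below 10 was scored as active.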 Values without a mark were called inactive. The source made the active and inactive calls.

For one assay, the system named is UACC-257 melanoma. Put plainly: NCI-60 one-dose screen, 48 h (100 = growth as untreated, 0 = no growth, -100 = all killed). As to conditions: 10 µM unless noted.
As for `CC(=O)Nc1cc2c3c(cccc3c1)-c1ccccc1-2`, the growth was 88.8%.
On the same count and under the same terms, then `Nc1ccc2c(c1)C(=O)c1cc(Cl)c(Cl)cc1-2`, with 107%.
Take `Cc1nn(-c2ccccc2)cc1/C=C1\SC(N2CCCCC2)=NC1=O`: the growth was 99.3%.
As to `COc1ccc(C2=NN(C(N)=S)C(c3ccc4c(c3)OCO4)C2)cc1` (stereo unspecified), the growth is 38%.
For `CCOC(=O)CCC(=O)O[C@H]1[C@H](O[C@@H]2[C@@H](C)[C@H](O[C@H]3C[C@@](C)(OC)[C@@H](O)[C@H](C)O3)[C@@H](C)C(=O)O[C@H](CC)[C@@](C)(O)[C@H](O)[C@@H](C)C(=O)[C@H](C)C[C@@]2(C)O)O[C@H](C)C[C@@H]1N(C)C`, the growth is 113%.
In the case of `c1ccc(-c2oc(-c3ccccc3)c3ccccc23)cc1`, the growth is 108%.
The same measure, in the same setting: then `O=C1Nc2ccc(C(=O)O)c(O)c2C1=O`, with 117%; and `CCCCCCCCN(CCO)CCCCCCCC`, with 94.3%.
Turning to `O=c1c2c(=NCCCN3CCCC3)cc3c(=O)n(CCCN4CCCC4)c(=O)c4c(NCCCN5CCCC5)cc(c(O)n1CCCN1CCCC1)c2c4-3`, the growth is -29.8% (active).
As for `Nc1ccc2c(c1)Cc1cc(Cl)c(Cl)cc1-2`, the growth was 77%.
For `Nc1ncnc2c1CN(Cc1ccccc1)CC2`, the growth is 111%.
For the compound `CC[C@@H](C)/C=C(C)/C=C/C(O)=C1\C(=O)N[C@@H](Cc2ccc(OC(=O)[C@@](OC)(c3ccccc3)C(F)(F)F)cc2)C1=O`, the growth was 94%.

In a further assay the test system is M14 melanoma. The assay is described as above. The conditions noted are these: 10 µM unless noted.
In the case of `C(=C1c2ccccc2-c2ccccc21)c1ccncc1`, the growth was 18.7%.
As for `O=Nc1c2cccnc2n2nnc3ccc(Cl)cc3c12`, the growth was 81.5%.
With `COc1ccc(/C=C2/SC(=Nc3c(C)nn(-c4ccccc4)c3N)NC2=O)cc1`, the growth is 17.2%.
On to `Cc1ccc(-c2c3c(N)c4c(nc3nc3c2c(C)nn3-c2ccccc2)CCC4)cc1`, for which the growth was 88%.
In the case of `Cc1cc(-c2ccccc2)cc(C)n1`, the growth was 103%.
As to `CCSCC1CC(O)(c2ccccc2)C(c2ccccc2)C(c2ccc(Cl)cc2)O1` (stereo unspecified), the growth is 14.3%.
In the case of `COc1ccc(/C=C/C(=O)c2cccc(NS(C)(=O)=O)c2)cc1`, the growth was 97.3%.
Still for that read-out and setting: then `Cc1[nH]cnc1/C=C1\SC(N2CCCCC2)=NC1=O`, with 103%; and `C[N+]1(C)C2CC[C@@H]1CC(OC(=O)C(O)c1ccccc1)C2` (stereo partly specified), with 105%; and `CN(C)CCCN=c1cc2c(=O)n(CCCN(C)C)c(=O)c3c(NCCCN(C)C)cc4c(O)n(CCCN(C)C)c(=O)c1c4c3-2`, with 3.47% (active).
Same read-out and setting: with `C[C@]12CC[C@H](O)CC1=CC[C@@H]1[C@@H]2CC[C@]2(C)C(c3cccnc3)=CC[C@@H]12` the figure was 71%.
Take `CCOC(=O)Nc1ccc2c3c(cccc13)-c1ccccc1-2`: the growth is 6.41% (active).
Consider `CSc1nc2nc3c(nc2c(=O)n1C)C(=O)c1ccccc1C3=O`, for which the growth was -84.6% (active).
Regarding `O=C1/C(=C\c2coc3ccccc3c2=O)c2ccccc2N1c1c(Cl)cccc1Cl`, the growth is 43.4%.
As to `O=C(Oc1cccc2ccccc12)c1ccccc1C(=O)c1ccccc1`, the growth is 93.4%.
In the case of `O=C1N=C(N2CCOCC2)S/C1=C\c1cn(-c2ccccc2)nc1-c1ccccc1`, the growth was 83.5%.
In the case of `Cn1c(N2N=C(c3ccc(Cl)cc3)CC2c2ccccc2)nc(-c2ccccc2)c(C#N)c1=O` (stereo unspecified), the growth was 90%.
For the compound `O=C(O)CNC(=O)C1(N2C(=O)c3ccccc3C2=O)CCCC1`, the growth is 105%.
Regarding `c1ccc(CN=C(NCc2ccccc2)NCc2ccccc2)cc1`, the growth is 52.9%.
On to `CN1CCN(CCCCCN=c2cc3c(=O)n(CCCCCN4CCN(C)CC4)c(=O)c4c(NCCCCCN5CCN(C)CC5)cc5c(O)n(CCCCCN6CCN(C)CC6)c(=O)c2c5c4-3)CC1`, for which the growth is 81.8%.
Same read-out and setting: with `Clc1ccc2c(c1)C(Br)c1cc(Cl)cc(Cl)c1-2` (stereo unspecified) the figure was 34.8%.
Still for that read-out and setting: with `CCCCCCCCCCCCC1CCCC(C)C1` (stereo unspecified) the figure was 106%; with `CC(=O)Nc1cc2c3c(cccc3c1)-c1ccccc1-2`, 99.6%; with `Nc1ccc2c(c1)C(=O)c1cc(Cl)c(Cl)cc1-2`, 104%.
`CCN(CC)c1ccc(/C=C/C(=O)c2cccc(NS(C)(=O)=O)c2)cc1`: the growth was 32.1%.
Same read-out and setting: with `Cc1ccc(OCC(=O)Nc2ccc(Oc3ccccc3)cc2)c([N+](=O)[O-])n1` the figure was 74.7%; with `Cc1nn(-c2ccccc2)cc1/C=C1\SC(N2CCCCC2)=NC1=O`, 92.6%.
As to `COc1ccc(C2=NN(C(N)=S)C(c3ccc4c(c3)OCO4)C2)cc1` (stereo unspecified), the growth was 21.6%.
Turning to `COc1ccc(-c2c3c(N)nc(-c4ccncc4)nc3nc3c2c(C)nn3-c2ccccc2)cc1`, the growth was 69.1%.
`CCOC(=O)CCC(=O)O[C@H]1[C@H](O[C@@H]2[C@@H](C)[C@H](O[C@H]3C[C@@](C)(OC)[C@@H](O)[C@H](C)O3)[C@@H](C)C(=O)O[C@H](CC)[C@@](C)(O)[C@H](O)[C@@H](C)C(=O)[C@H](C)C[C@@]2(C)O)O[C@H](C)C[C@@H]1N(C)C`: the growth was 97.2%.
Turning to `c1ccc(-c2oc(-c3ccccc3)c3ccccc23)cc1`, the growth is 110%.
Regarding `O=[N+]([O-])c1cc([N+](=O)[O-])c(N2CCCC2)cc1NN=C(c1ccc(O)cc1)c1ccc(O)cc1`, the growth is 7.88% (active).
As for `O=C1Nc2ccc(C(=O)O)c(O)c2C1=O`, the growth was 107%.
Same read-out and setting: with `CCCCCCCCN(CCO)CCCCCCCC` the figure was 101%; with `O=c1c2c(=NCCCN3CCCC3)cc3c(=O)n(CCCN4CCCC4)c(=O)c4c(NCCCN5CCCC5)cc(c(O)n1CCCN1CCCC1)c2c4-3`, -63.1% (active); with `O=C(N/N=C/c1cccc([N+](=O)[O-])c1)c1ccc(Br)o1`, 99.8%.
The same measure, in the same setting: with `Nc1ccc2c(c1)Cc1cc(Cl)c(Cl)cc1-2` the figure was -9.59% (active); with `Nc1ncnc2c1CN(Cc1ccccc1)CC2`, 111%.
Take `CC[C@@H](C)/C=C(C)/C=C/C(O)=C1\C(=O)N[C@@H](Cc2ccc(OC(=O)[C@@](OC)(c3ccccc3)C(F)(F)F)cc2)C1=O`: the growth is 97%.
